# According to PubChem BioAssay AID2528 (National Center for Advancing Translational Sciences (NCATS), 2010):
# Among all 350,000 compounds or so, about 700 (0.2%) were called active. Calls come from the whole dose curve; as a rule, active = well fitted inhibition curve with a large enough effect; inconclusive = small, poorly fitted or top-dose-only effect; inactive = flat fitted curve, though single readings scatter. What follows is part of a selection rich in actives, with near analogues and random picks from the rest. Where a call stands in place of a potency, no number is given.
# Target: RecQ-like DNA helicase BLM (Homo sapiens) (UniProt P54132)
# Assay: qHTS Assay for Inhibitors of Bloom's syndrome helicase (BLM); note: nearly all actives have a fitted effect of over 35% in size
# Settings: recombinant BLM DNA unwinding, fluorescence dequenching; series mostly up to 56.1 µM
# Potency is the fitted concentration of half-maximal effect.
# RecQ-like DNA helicase BLM (Homo sapiens), sequence (P54132 whole entry, looked up): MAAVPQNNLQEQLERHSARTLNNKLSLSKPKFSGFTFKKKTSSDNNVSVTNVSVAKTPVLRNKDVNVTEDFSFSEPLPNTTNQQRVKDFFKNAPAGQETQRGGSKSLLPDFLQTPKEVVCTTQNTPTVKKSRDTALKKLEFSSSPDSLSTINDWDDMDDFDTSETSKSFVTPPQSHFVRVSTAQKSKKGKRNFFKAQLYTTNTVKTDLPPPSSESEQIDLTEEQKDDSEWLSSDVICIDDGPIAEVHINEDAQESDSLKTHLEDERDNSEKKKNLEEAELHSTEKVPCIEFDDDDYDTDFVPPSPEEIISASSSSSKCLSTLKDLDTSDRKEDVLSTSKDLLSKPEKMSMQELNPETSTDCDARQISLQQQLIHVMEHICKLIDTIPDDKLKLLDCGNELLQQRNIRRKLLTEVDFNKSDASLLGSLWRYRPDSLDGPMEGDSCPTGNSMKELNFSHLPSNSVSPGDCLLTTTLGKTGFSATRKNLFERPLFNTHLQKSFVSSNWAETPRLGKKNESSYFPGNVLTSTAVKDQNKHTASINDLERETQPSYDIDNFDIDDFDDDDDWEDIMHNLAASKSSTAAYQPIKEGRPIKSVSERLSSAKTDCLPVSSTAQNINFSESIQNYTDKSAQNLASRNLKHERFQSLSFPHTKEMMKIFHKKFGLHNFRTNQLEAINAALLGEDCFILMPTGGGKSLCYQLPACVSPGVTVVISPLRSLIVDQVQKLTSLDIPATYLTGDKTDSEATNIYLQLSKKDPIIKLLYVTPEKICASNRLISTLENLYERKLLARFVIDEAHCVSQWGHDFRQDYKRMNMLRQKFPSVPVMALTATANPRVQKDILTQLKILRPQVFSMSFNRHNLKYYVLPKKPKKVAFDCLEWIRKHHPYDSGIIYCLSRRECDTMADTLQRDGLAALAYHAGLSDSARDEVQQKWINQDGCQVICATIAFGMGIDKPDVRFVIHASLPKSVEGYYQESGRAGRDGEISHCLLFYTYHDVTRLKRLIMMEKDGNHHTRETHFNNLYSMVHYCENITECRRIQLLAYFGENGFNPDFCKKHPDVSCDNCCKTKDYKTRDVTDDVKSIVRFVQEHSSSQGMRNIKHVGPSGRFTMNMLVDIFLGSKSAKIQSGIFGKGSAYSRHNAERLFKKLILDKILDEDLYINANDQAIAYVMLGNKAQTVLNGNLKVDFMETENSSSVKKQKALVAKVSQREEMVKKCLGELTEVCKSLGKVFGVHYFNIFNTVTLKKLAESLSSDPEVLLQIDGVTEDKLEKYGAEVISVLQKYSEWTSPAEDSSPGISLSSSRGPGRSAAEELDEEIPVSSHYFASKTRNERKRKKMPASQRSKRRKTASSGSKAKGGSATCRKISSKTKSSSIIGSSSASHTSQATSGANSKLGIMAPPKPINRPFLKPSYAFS
row,Compound,Potency
1,O=C(NC1CC(=O)N(c2ccc(F)cc2)C1)c1ccc(S(=O)(=O)N2CCCC2)cc1 (stereo unspecified),inactive
2,Cc1ccc(-c2nn(-c3ccccc3)cc2/C=C2\SC(=S)N(CCCCCC(=O)O)C2=O)o1,28.2 µM (active)
3,N#Cc1cccc(CS(=O)(=O)c2nnnn2-c2cc(C(F)(F)F)cc(C(F)(F)F)c2)c1,inactive
4,O=C1/C(=C\c2ccccc2Cl)SC(=S)N1CCC(=O)N1CCCc2ccccc21,inactive
5,COc1ccc2c(-c3ccccc3)cc(SCC(=O)N(C)C3CCS(=O)(=O)C3)nc2c1 (stereo unspecified),inactive
6,COC1[C@H](OC(N)=O)C(O)[C@H](Oc2ccc3c(O)c(NC(=O)c4ccc(O)c(CC=C(C)C)c4)c(=O)oc3c2C)OC1(C)C (stereo partly specified),inactive
7,CCN1CC=C2C(C#N)=C(N)C(C#N)(C#N)[C@H](c3ccoc3)[C@H]2C1,28.2 µM (active)
8,COc1ccc(Nc2ncc3c(n2)CCN(C(=O)OC(C)(C)C)C3)cc1,inactive
9,COc1ccc(S(=O)(=O)NCC(c2ccc(N(C)C)cc2)N2CCc3ccccc32)cc1OC (stereo unspecified),inactive
10,O=c1c(CCc2ccccc2)nc2cncnc2n1C1CC1,inactive
11,O=C(Nc1cccc(C(F)(F)F)c1)c1cc(Br)cc(Br)c1O,inactive
12,COc1ccc(OC)c2sc(N3CCN(C(=O)C4COc5ccccc5O4)CC3)nc12 (stereo unspecified),inactive
13,Cc1nc([N+](=O)[O-])cn1CC(=O)Nc1ccc2c(c1)OCO2,inactive
14,COC(=O)c1ccc(C(NC(=O)OCc2ccccc2)/C(C)=C/[C@@H](C)C(=O)NCc2cc(C)on2)cc1 (stereo partly specified),inactive
15,COc1c(O)c2c(=O)cc(OC)c3c4c(OC)cc(=O)c5c(O)c(OC)c6c(c(c1C[C@@](C)(O)[C@H]6C(C)=O)c23)c54,inactive
16,COC(=O)C1(C)C=CCN1C(=O)c1ccccc1 (stereo unspecified),inactive

row,Compound,Potency
1,Cc1c(CCNC(=O)c2ccc(C(F)(F)F)cc2)sc2nc(-c3ccc(F)cc3)nn12,inactive
2,O=C(Nc1cccc(F)c1)N1CCC2(CC1)CCN(S(=O)(=O)c1ccccc1)CC2,inactive
3,COc1ccc2c(c1)O[C@@H](c1ccc3c(c1)OCO3)[C@H](OC(=O)NCc1ccco1)C2=O,inactive
4,COc1ccc(C2(C#N)CCC(C(=O)O)CC2)cc1OC1CCCC1 (stereo unspecified),inactive
5,O=C(NCc1cccs1)c1cc(-c2ccccn2)nc2ccc(Br)cc12,inactive
6,C=C1C([C@@]2(C)C(OC(C)=O)CC(=O)O[C@@](C)(COC(C)=O)C2CC(=O)OC)C(OC=O)C(OC(=O)C(O)C(C)CC)[C@]2(C)C(c3ccoc3)CC(=O)C12O (stereo partly specified),inactive
7,O=C(c1cnccn1)N1CCC2(CCN(Cc3cc(C(F)(F)F)cc(C(F)(F)F)c3)CC2)CC1,inactive
8,Oc1ccc(Cl)c2c1CCC2,inactive
9,CC(C)=CC1C(C(=O)O)C1(C)C (stereo unspecified),inactive
10,O=C(c1ccncc1)N1CCC2(CCCN(C(c3ccccc3)c3ccccc3)C2)CC1,inactive
11,Cc1cccc(-c2nc(SCc3ccc(Br)cc3)n3[nH]c(=O)cc3n2)c1,inactive
12,Cc1ccc(C(=O)O)cc1-c1ccc(/C=C2\SC(=O)N(CC(=O)Nc3ccc4c(c3)OCO4)C2=O)o1,25.1 µM (active)
13,CCCS(=O)(=O)c1ncc(Cl)c(C(=O)Nc2scc(-c3ccccc3)c2C(=O)OCC)n1,inactive
14,CN(C(=O)COC(=O)c1cc(-c2ccco2)nc2ccccc12)C1CCS(=O)(=O)C1 (stereo unspecified),3.16 µM (active)
15,CCCCC/C=C\C/C=C\C/C=C\CCCCC(=O)NCC(=O)O,inactive
